For 39 compounds, inhibition of percent positive cells and inhibition of mean fluorescence results are on record in PubChem BioAssay AID1014 (NMMLSC, 2008).

Each structure is given as a SMILES string. Active and inactive are the calls of the source. No stated cut-off is given here; in the data, active means inhibition of mean fluorescence above about 33%; inactive means the rest.

The nature of this test: blockers of bacterial quorum-sensing reporter fluorescence – flow cytometry, SAR analogs, SAR follow-up (AID 1014).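 Further: Staphylococcus aureus RN6390 with RNAIII-GFP reporter stimulated by AIP; bacteria incubated with compound for 3 hours at 37 °C.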 To be noted: at 20 µM, stronger effect = higher value; inhibition of percent positive cells: measured here: percent reporter-positive cells. On the technique in general: A flow cytometer gives signals particle by particle.
Turning to `O=C(Nc1ccc2c(c1)OCO2)C(c1ccccc1)N1CCN(C(=O)c2ccco2)CC1` (stereo not drawn), the inhibition of percent positive cells is 1% and the inhibition of mean fluorescence was -23.7% (inactive).
For `N#Cc1c(NC(=O)CCN2C(=O)c3ccccc3C2=O)oc(-c2ccccc2)c1-c1ccccc1`, in that order: -0.3% and 19.7% (inactive).
`CC(C)c1ccc(NC(=O)C(c2ccc3c(c2)OCO3)N2CCN(C(=O)c3ccco3)CC2)cc1` (stereo not drawn): the inhibition of percent positive cells was -1.4% and the inhibition of mean fluorescence was -33.9% (inactive).
For `CC(C)(C)c1ccc(S(=O)(=O)c2n[nH]n3c2nc(=O)c2ccccc23)cc1`, in that order: -1.8% and 13.3% (inactive).
Turning to `O=C(Nc1ccc2c(c1)OCCO2)N1CCCC(CN2CCc3ccccc3C2)C1` (stereo not drawn), the inhibition of mean fluorescence was -1.4% (inactive) and the inhibition of percent positive cells is 0.1%.
For `O=C(O)c1cccnc1Nc1cccc(SC(F)(F)F)c1`, in that order: 64.5% (active) and 8.8%.
For `CCOC(=O)C1CCN(C(C(=O)Nc2ccc3c(c2)OCO3)c2ccccc2)CC1` (stereo not drawn), in that order: -1% (inactive) and -0.4%.
For `O=C(NCC(c1cccnc1)N1CCN(c2ccccc2F)CC1)c1cccs1` (stereo not drawn), in that order: 19.5% (inactive) and -0.4%.
For the compound `O=C(CN1C(=O)c2ccccc2C1=O)N=C1NC(=O)CS1`, the inhibition of mean fluorescence is 3.2% (inactive) and the inhibition of percent positive cells is -1.2%.
For `COc1ccc(S(=O)(=O)c2nnn3c2nc(Nc2ccc(C)cc2)c2ccccc23)cc1`, in that order: 8.2% (inactive) and -0.3%.
With `CCOc1ccc(Nc2nc3c(S(=O)(=O)c4ccccc4)nnn3c3ccccc23)cc1`, the inhibition of percent positive cells was -0.2% and the inhibition of mean fluorescence was -16.3% (inactive).
For `O=C(CCN1CCN(c2ccccc2)CC1)Nc1ccc2c(c1)OCO2`, in that order: 1.3% and 5.8% (inactive).
For `COc1ccc(CC(=O)Nc2oc(-c3ccccc3)c(-c3ccccc3)c2C#N)cc1`, in that order: 1.3% and 42.6% (active).
For `COc1ccc(CC(=O)Nc2oc(-c3ccccc3)c(-c3ccccc3)c2C#N)cc1OC`, in that order: -0.5% and 20% (inactive).
As to `CC1CCCN(C(C(=O)Nc2ccc(C(C)C)cc2)c2ccc3c(c2)OCO3)C1` (stereo not drawn), the inhibition of percent positive cells amounted to 0.5% and the inhibition of mean fluorescence was 23.8% (inactive).
In the case of `COc1cccc(Nc2c(F)c(F)c(F)c(F)c2C(=O)O)c1`, the inhibition of mean fluorescence was -12.9% (inactive) and the inhibition of percent positive cells was -0.2%.
On to `O=C(c1ccco1)c1coc2ccc(O)cc12`, for which the inhibition of percent positive cells is 0.2% and the inhibition of mean fluorescence is -10.7% (inactive).
For `O=C(NCC(c1cccnc1)N1CCN(c2ccccc2F)CC1)c1ccccc1F` (stereo not drawn), in that order: -0.4% and -1.3% (inactive).
Regarding `COc1ccc(NC(=O)C(c2cc3c(cc2[N+](=O)[O-])OCO3)N2CC(C)CC(C)C2)cc1` (stereo not drawn), the inhibition of percent positive cells is 0.5% and the inhibition of mean fluorescence is 49.3% (active).
For `CC1CCN(C(C(=O)Nc2ccc3c(c2)OCO3)c2ccccc2)CC1` (stereo not drawn), in that order: -0.7% and 32.4% (active).
In the case of `COc1ccc(N2CCN(C(CNC(=O)c3ccc(F)cc3)c3cccnc3)CC2)cc1` (stereo not drawn), the inhibition of percent positive cells is -1.5% and the inhibition of mean fluorescence is -63.3% (inactive).
For the compound `CC1CCCN(C(C(=O)Nc2ccc3c(c2)OCCO3)c2ccccc2)C1` (stereo not drawn), the inhibition of mean fluorescence was 91.5% (active) and the inhibition of percent positive cells was 63.1%.
For `COc1ccc(Nc2nc3c(S(=O)(=O)c4ccc(F)cc4)nnn3c3ccccc23)cc1`, in that order: -28.2% (inactive) and -1.1%.
Consider `COc1cc(C(=O)NCC(c2cccnc2)N2CCN(c3ccccc3F)CC2)cc(OC)c1OC` (stereo not drawn), for which the inhibition of mean fluorescence is -57.3% (inactive) and the inhibition of percent positive cells was -1.5%.
As for `CC(=O)c1cc2c(cc1NC(=O)CN1CCN(C(=O)c3ccco3)CC1)OCO2`, the inhibition of mean fluorescence was -5.2% (inactive) and the inhibition of percent positive cells is -0.1%.
For `CC(=O)c1c(C)oc2c1cc(O)c1ccccc12`, in that order: 9.1% (inactive) and -0.2%.
For `CC(C)c1ccc(NC(=O)C(c2ccc3c(c2)OCO3)N2CCc3ccccc32)cc1` (stereo not drawn), in that order: 26.3% (inactive) and -1.6%.
For `CC(NC(=O)c1cccc(F)c1)C(c1cccs1)N1CCN(c2ccccc2F)CC1` (stereo not drawn), in that order: 16.4% (inactive) and 0.2%.
With `CN1CCN(C(=O)C(=O)Nc2ccc3c(c2)OCO3)CC1`, the inhibition of percent positive cells was 0.1% and the inhibition of mean fluorescence is -2.5% (inactive).
For `CC1CCN(C(C(=O)Nc2ccc(C(C)C)cc2)c2ccc3c(c2)OCO3)CC1` (stereo not drawn), in that order: -0.9% and 35% (active).
For `O=C(NCC(c1cccnc1)N1CCN(c2ccc(F)cc2)CC1)c1cccs1` (stereo not drawn), in that order: -0.3% and 20.1% (inactive).
For `CC1CN(CCC(=O)Nc2ccc3c(c2)OCO3)CC(C)O1` (stereo not drawn), in that order: -1.3% and 14% (inactive).
`CC1CCN(C(=O)c2oc3ccccc3c2NC(=O)c2ccc3c(c2)OCO3)CC1`: the inhibition of mean fluorescence was 25.2% (inactive) and the inhibition of percent positive cells is -0.2%.
Consider `COc1ccc(S(=O)(=O)c2nnn3c2nc(Nc2ccccc2)c2ccccc23)cc1`, for which the inhibition of mean fluorescence was -22.4% (inactive) and the inhibition of percent positive cells was determined as 0.4%.
Consider `COc1ccccc1N1CCN(C(CNC(=O)c2cccc(Cl)c2)c2cccnc2)CC1` (stereo not drawn), for which the inhibition of percent positive cells was found to be 15.4% and the inhibition of mean fluorescence is 72.3% (active).
For `COc1ccc(Nc2nc3c(S(=O)(=O)c4ccc(Cl)cc4)nnn3c3ccccc23)cc1`, in that order: -0.9% and -19.3% (inactive).
For `O=C(Nc1ccc2c(c1)OCO2)C(c1ccc(Cl)cc1)N1CCN(C(=O)c2ccco2)CC1` (stereo not drawn), in that order: -0.3% and 2.2% (inactive).
For `O=C(O)c1cc(Nc2ccccc2C(=O)O)nc(Nc2ccccc2C(=O)O)n1`, in that order: -0.3% and 2.4% (inactive).
For `CC1CCCN(CCC(=O)Nc2ccc3c(c2)OCO3)C1` (stereo not drawn), the inhibition of percent positive cells was -1.5% and the inhibition of mean fluorescence is -15.3% (inactive).
